Data taken from ChEMBL document CHEMBL1961873, “Compounds: GSK PKIS; Assays: Nanosyn kinase panel” (2012).

What was measured:
[1] = molecular target: Death-associated protein kinase 1 (Homo sapiens) (UniProt P53355); conditions: at 1 µM;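 also: each value is a mean inhibition figure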
[2] = molecular target: T1, Serine/threonine-protein kinase DCLK2 (Homo sapiens) (UniProt Q8N568); conditions: at 0.1 µM
T1 sequence (whole entry): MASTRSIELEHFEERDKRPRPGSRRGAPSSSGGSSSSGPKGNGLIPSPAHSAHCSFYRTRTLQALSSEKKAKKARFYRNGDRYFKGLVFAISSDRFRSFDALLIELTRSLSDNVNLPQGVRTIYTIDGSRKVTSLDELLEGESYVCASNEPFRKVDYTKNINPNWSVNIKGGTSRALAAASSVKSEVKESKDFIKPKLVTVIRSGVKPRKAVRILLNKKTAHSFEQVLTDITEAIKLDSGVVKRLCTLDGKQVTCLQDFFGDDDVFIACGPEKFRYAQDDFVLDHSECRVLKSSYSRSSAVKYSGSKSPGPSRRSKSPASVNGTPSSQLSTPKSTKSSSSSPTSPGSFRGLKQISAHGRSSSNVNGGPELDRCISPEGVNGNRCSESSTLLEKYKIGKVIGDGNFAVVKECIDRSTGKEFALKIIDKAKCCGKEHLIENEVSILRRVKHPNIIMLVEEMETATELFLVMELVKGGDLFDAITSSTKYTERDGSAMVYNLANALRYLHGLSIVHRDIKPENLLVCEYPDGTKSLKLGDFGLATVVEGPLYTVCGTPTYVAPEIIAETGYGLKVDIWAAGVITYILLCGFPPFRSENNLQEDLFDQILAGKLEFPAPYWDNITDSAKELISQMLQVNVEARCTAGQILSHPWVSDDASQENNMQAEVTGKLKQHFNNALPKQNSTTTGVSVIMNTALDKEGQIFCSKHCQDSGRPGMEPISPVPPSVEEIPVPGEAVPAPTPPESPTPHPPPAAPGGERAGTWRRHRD

[3] = molecular target: T1, Serine/threonine-protein kinase DCLK2 (Homo sapiens); conditions: at 1 µM
[4] = molecular target: MAP kinase-activated protein kinase 2 (Homo sapiens) (UniProt P49137); conditions: at 0.1 µM
[5] = molecular target: MAP kinase-activated protein kinase 2 (Homo sapiens) (UniProt P49137); conditions: at 1 µM
[6] = molecular target: MAP kinase-activated protein kinase 3 (Homo sapiens) (UniProt Q16644); conditions: at 0.1 µM
[7] = molecular target: MAP kinase-activated protein kinase 3 (Homo sapiens) (UniProt Q16644); conditions: at 1 µM
[8] = molecular target: Serine/threonine-protein kinase MARK1 (Homo sapiens) (UniProt Q9P0L2); conditions: at 0.1 µM
[9] = molecular target: Serine/threonine-protein kinase MARK1 (Homo sapiens) (UniProt Q9P0L2); conditions: at 1 µM
[10] = molecular target: MAP/microtubule affinity-regulating kinase 3 (Homo sapiens) (UniProt P27448); conditions: at 0.1 µM
[11] = molecular target: MAP/microtubule affinity-regulating kinase 3 (Homo sapiens) (UniProt P27448); conditions: at 1 µM
[12] = molecular target: T2, MAP/microtubule affinity-regulating kinase 4 (Homo sapiens) (UniProt Q96L34); conditions: at 0.1 µM
T2 sequence (whole entry): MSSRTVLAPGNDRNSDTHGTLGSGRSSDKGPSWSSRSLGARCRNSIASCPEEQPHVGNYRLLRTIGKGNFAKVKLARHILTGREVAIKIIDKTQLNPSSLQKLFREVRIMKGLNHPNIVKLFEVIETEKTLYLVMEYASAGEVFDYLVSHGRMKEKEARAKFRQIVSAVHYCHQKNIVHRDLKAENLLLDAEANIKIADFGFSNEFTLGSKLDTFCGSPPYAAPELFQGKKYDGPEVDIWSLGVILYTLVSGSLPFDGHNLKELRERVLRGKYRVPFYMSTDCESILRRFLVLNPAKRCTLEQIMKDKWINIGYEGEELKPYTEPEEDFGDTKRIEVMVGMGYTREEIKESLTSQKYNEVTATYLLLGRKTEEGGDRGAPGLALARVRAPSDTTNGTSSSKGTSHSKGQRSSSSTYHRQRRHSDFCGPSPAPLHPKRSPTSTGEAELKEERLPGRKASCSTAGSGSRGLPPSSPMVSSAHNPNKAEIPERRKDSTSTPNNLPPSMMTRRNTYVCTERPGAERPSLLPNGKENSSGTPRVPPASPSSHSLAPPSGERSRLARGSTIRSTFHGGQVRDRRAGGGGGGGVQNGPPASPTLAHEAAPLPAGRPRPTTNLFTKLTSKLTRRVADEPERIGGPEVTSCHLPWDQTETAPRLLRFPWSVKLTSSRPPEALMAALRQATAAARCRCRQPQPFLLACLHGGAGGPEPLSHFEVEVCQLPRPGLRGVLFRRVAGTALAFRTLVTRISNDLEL

[13] = molecular target: T2, MAP/microtubule affinity-regulating kinase 4 (Homo sapiens); conditions: at 1 µM
[14] = molecular target: Maternal embryonic leucine zipper kinase (Homo sapiens) (UniProt Q14680); conditions: at 0.1 µM
[15] = molecular target: Maternal embryonic leucine zipper kinase (Homo sapiens) (UniProt Q14680); conditions: at 1 µM
[16] = molecular target: MAP kinase-interacting serine/threonine-protein kinase 1 (Homo sapiens) (UniProt Q9BUB5); conditions: at 0.1 µM
[17] = molecular target: MAP kinase-interacting serine/threonine-protein kinase 1 (Homo sapiens) (UniProt Q9BUB5); conditions: at 1 µM
[18] = molecular target: MAP kinase-interacting serine/threonine-protein kinase 2 (Homo sapiens) (UniProt Q9HBH9); conditions: at 0.1 µM
[19] = molecular target: MAP kinase-interacting serine/threonine-protein kinase 2 (Homo sapiens) (UniProt Q9HBH9); conditions: at 1 µM
[20] = molecular target: Serine/threonine-protein kinase MARK2 (Homo sapiens) (UniProt Q7KZI7); conditions: at 0.1 µM;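 also: mean percent inhibition of PAR-1Balpha kinase activity, reported from the GSK PKIS screen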
Serine/threonine-protein kinase MARK2 (Homo sapiens), sequence (Q7KZI7 whole entry): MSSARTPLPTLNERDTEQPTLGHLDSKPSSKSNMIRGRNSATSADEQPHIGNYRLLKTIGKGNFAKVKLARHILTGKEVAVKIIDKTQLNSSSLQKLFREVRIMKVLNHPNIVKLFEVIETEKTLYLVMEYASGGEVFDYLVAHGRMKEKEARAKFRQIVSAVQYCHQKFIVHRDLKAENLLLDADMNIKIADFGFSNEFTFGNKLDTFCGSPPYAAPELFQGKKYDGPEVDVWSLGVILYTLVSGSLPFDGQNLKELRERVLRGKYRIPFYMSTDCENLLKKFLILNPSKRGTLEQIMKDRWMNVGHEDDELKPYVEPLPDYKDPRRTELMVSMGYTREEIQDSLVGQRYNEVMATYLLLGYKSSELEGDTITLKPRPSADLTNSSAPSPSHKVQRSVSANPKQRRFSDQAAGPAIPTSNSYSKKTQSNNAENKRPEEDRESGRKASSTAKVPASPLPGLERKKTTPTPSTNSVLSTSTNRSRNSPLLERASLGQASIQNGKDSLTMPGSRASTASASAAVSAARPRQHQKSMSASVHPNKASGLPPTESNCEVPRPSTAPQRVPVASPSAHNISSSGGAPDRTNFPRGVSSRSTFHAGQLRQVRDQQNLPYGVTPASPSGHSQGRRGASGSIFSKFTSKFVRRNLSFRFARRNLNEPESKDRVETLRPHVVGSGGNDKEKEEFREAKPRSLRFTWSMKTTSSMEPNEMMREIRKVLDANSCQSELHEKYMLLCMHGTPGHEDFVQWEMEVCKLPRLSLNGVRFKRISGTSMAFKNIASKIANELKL

MAP/microtubule affinity-regulating kinase 3 (Homo sapiens), sequence (P27448 whole entry, looked up): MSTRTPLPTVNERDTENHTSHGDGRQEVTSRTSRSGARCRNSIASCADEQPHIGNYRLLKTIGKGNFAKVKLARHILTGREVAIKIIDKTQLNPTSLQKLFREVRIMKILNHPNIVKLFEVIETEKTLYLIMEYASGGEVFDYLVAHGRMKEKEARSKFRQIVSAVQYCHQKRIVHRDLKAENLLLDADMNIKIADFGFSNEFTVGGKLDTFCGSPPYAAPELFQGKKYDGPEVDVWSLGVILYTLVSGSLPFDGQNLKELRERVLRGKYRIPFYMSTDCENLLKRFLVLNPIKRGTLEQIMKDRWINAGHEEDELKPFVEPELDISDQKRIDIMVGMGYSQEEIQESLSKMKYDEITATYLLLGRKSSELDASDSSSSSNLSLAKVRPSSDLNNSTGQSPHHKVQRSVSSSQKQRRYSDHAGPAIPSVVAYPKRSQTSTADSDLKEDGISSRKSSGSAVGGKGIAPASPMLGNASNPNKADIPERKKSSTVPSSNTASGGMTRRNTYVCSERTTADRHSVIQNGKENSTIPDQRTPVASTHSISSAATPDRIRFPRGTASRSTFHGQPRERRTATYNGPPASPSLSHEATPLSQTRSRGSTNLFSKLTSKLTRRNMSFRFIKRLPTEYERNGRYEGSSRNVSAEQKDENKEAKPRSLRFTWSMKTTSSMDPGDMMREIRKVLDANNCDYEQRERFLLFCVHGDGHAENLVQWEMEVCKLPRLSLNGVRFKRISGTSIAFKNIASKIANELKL
MAP kinase-activated protein kinase 3 (Homo sapiens), sequence (Q16644 whole entry, looked up): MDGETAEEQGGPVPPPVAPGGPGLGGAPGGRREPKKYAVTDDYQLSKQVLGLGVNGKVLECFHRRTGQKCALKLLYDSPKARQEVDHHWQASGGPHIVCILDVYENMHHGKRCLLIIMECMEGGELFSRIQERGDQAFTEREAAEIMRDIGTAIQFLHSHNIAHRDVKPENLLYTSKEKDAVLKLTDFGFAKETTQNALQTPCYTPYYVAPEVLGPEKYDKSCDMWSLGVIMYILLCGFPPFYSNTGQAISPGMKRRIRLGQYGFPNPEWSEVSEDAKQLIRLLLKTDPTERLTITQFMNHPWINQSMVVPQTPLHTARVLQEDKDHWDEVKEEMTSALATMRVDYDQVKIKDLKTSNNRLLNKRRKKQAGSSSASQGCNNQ
Death-associated protein kinase 1 (Homo sapiens), sequence (P53355 whole entry, looked up): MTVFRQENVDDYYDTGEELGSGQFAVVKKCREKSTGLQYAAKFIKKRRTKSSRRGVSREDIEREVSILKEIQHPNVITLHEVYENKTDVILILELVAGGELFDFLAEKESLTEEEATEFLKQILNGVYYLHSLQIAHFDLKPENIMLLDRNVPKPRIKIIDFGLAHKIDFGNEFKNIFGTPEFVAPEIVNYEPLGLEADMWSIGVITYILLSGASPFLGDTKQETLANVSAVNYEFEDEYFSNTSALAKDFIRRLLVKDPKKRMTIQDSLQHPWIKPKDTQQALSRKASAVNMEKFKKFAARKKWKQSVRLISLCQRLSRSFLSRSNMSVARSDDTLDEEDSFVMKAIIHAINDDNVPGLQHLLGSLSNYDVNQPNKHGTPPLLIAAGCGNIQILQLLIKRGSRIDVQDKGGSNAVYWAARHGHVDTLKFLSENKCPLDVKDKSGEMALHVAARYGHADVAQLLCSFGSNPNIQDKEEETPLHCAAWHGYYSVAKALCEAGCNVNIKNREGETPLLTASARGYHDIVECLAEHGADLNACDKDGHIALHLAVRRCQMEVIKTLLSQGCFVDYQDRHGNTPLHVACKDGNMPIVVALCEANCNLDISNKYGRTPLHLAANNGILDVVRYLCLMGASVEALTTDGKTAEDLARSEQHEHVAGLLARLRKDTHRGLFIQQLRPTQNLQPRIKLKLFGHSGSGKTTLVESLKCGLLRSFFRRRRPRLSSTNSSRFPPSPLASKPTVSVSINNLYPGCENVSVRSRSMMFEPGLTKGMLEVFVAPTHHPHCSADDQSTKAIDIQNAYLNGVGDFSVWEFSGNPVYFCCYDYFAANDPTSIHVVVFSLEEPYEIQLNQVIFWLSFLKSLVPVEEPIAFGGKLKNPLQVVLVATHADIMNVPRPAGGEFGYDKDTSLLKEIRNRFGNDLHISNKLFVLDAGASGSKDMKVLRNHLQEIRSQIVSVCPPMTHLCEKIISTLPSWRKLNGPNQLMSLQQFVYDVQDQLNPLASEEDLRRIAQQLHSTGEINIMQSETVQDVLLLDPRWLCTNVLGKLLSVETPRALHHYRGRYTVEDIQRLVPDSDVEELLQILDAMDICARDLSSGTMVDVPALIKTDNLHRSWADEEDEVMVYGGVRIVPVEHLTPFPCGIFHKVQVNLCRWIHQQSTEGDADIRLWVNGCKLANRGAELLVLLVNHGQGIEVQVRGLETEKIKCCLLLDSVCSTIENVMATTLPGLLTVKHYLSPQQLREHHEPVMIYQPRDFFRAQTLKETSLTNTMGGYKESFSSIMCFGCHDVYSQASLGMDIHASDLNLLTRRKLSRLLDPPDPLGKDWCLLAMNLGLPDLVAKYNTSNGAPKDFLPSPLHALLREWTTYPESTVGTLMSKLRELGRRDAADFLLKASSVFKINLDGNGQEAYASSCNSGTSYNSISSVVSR
Maternal embryonic leucine zipper kinase (Homo sapiens), sequence (Q14680 whole entry, looked up): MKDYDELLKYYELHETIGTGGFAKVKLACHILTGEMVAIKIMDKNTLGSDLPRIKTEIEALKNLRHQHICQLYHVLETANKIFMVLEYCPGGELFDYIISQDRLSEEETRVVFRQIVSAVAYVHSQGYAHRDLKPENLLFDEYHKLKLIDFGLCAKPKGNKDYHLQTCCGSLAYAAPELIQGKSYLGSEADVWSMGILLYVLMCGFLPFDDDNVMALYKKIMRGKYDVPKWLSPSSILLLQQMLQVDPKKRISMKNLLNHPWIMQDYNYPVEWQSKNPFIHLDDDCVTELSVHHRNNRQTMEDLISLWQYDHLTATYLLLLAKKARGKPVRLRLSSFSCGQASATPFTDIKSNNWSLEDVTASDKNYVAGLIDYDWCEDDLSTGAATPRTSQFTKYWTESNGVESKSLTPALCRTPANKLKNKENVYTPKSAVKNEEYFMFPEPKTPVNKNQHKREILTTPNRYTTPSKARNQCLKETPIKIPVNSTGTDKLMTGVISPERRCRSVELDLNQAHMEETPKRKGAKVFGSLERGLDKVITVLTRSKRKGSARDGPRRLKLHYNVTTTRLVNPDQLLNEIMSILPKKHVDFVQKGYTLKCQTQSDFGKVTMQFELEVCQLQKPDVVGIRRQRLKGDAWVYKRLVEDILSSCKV
Serine/threonine-protein kinase MARK1 (Homo sapiens), sequence (Q9P0L2 whole entry, looked up): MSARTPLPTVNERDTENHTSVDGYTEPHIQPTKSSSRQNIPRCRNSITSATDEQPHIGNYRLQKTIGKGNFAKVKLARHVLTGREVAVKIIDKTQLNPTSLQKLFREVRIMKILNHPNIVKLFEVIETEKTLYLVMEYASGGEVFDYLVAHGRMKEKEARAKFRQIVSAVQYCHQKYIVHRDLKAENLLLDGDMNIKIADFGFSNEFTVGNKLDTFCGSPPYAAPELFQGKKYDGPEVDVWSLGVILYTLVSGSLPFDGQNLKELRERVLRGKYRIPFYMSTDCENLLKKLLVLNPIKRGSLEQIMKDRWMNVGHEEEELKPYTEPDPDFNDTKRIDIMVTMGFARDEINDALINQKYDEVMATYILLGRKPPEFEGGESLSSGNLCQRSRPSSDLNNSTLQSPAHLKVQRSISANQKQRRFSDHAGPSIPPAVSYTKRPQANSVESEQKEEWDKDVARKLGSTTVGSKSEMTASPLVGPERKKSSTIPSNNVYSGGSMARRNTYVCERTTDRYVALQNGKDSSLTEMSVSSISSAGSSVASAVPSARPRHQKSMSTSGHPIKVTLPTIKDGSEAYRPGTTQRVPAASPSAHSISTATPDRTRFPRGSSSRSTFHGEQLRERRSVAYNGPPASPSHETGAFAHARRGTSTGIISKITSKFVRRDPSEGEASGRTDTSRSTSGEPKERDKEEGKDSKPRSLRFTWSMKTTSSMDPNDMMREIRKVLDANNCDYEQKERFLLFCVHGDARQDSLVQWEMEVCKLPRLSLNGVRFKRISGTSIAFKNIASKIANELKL

O=S(=O)(CCNCc1ccc(-c2ccc3ncnc(Nc4ccc(OCc5cccc(F)c5)c(Cl)c4)c3c2)o1)c1ccccc1
inhibition [1]: 6.96%
inhibition [2]: 1.44%
inhibition [3]: 2.85%
inhibition [4]: 2.31%
inhibition [5]: 2.57%
inhibition [6]: 7.71%
inhibition [7]: 7.76%
inhibition [8]: 3.69%
inhibition [9]: 5.01%
inhibition [10]: 3.94%
inhibition [11]: 5.8%
inhibition [12]: 3.85%
inhibition [13]: 2.5%
inhibition [14]: 5.2%
inhibition [15]: 3.07%
inhibition [16]: 2.9%
inhibition [17]: 5.96%
inhibition [18]: 0.8%
inhibition [19]: 4.95%
inhibition [20]: 0.66%

c1cc(-c2cnn3nc(N4CCOCC4)ccc23)nc(NC2CC2)n1
inhibition [1]: 3.38%
inhibition [2]: -0.25%
inhibition [3]: -2.52%
inhibition [4]: 1.29%
inhibition [5]: 1.97%
inhibition [6]: 5.27%
inhibition [7]: 6.31%
inhibition [8]: 3.55%
inhibition [9]: 10.3%
inhibition [10]: 4.76%
inhibition [11]: 12.9%
inhibition [12]: 1.01%
inhibition [13]: 5.05%
inhibition [14]: 8.27%
inhibition [15]: 43.9%
inhibition [16]: 4.33%
inhibition [17]: 19.8%
inhibition [18]: 7.65%
inhibition [19]: 42.5%
inhibition [20]: 0.85%

CCN1CCC(CC(=O)Nc2n[nH]c3nnc(-c4cccc(F)c4F)cc23)CC1
inhibition [1]: 3.28%
inhibition [2]: -0.85%
inhibition [3]: 1.18%
inhibition [4]: 1.15%
inhibition [5]: 0.52%
inhibition [6]: 1.74%
inhibition [7]: 0.62%
inhibition [8]: 1.89%
inhibition [9]: 2.48%
inhibition [10]: 2.14%
inhibition [11]: 2.57%
inhibition [12]: 2.32%
inhibition [13]: 2.11%
inhibition [14]: 3.71%
inhibition [15]: 2.39%
inhibition [16]: 1.66%
inhibition [17]: 2.05%
inhibition [18]: 1.98%
inhibition [19]: 2.98%
inhibition [20]: -2.03%
